Insulin prom up: MIN6 insulin promoter up-regulation; MIN6 insulin promoter-GFP reporter, high-content imaging; hits give high values; AID 1625; actives 0.3% (n = 190,000); z-score at 5 µM;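 active = z-score above 3 at 5 µM with at least 500 cells counted in the well; inconclusive = wells under 500 cells, flagged as cytotoxic or low count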
Insulin prom inh: TRM-6 insulin promoter activity inhibition. TRM-6 cells (human fetal islet line), insulin promoter-eGFP reporter, imaging; reporter expression induced with tamoxifen. actives 0.9% (n = 130,000). inhibition, % at 2 µM;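 active = inhibition above the mean plus 3 SD, with well images judged a real hit on visual review, cut at about 60% in these data, passing the limit was not always enough; inconclusive = inhibition over the cutoff but images rejected on review; inactive = inhibition not above the cutoff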
WT yeast gro inh: growth inhibition of WT yeast, mitochondrial fusion screen; mitochondrial fusion phenotypic screen, WT strain; inhibition, % at 10 µM; actives 2.1% (n = 190,000); AID 1362; in the data active = inhibition above about 58%; tested in S. cerevisiae
Autophagy mod: modulators of autophagy; MEF GFP-LC3 puncta imaging; test concentration mostly 10 µM; actives 0.98% (n = 190,000); AID 463193; calls only at 10 µM (by protocol);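 active = percentage of spot-positive cells more than 3 SD above its plate mean, without a fluorescence outlier flag or 80% toxicity; inconclusive = no clear call, values can overlap the other calls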
Lmaj promast: Leishmania major promastigote growth inhibition; Leishmania major promastigotes, resazurin fluorescence viability; inhibition, % at 10 µM; actives 9% (n = 200,000); AID 1063; in the data active = inhibition above about 50%;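 note: promastigotes grown with compound for 44 hours at 28 °C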
A number is an active result; n = inactive; u = inconclusive; x = no result shown; + = active, no number. Rows were chosen to be rich in hits. Some 11% of all compounds tested hit in one or more screens of this group.

SMILES	Insulin prom up	Insulin prom inh	WT yeast gro inh	Autophagy mod	Lmaj promast
Cc1cccc(C)c1OCC(O)Cn1c2ccccc2c2ccccc21 (stereo not drawn)	n	x	83.1	n	n
COc1ccc(NC(=O)c2nn(C34CC5CC(CC(C5)C3)C4)cc2[N+](=O)[O-])cc1	n	n	n	n	96
CN(C(=S)NC(=O)C1(C)CC1(Cl)Cl)c1ccccc1 (stereo not drawn)	n	n	n	n	n
O=C(/C=C/c1ccc(-c2cccc([N+](=O)[O-])c2)o1)N1CCOCC1	n	x	x	x	x
CCN(CC)C(=O)CSc1nnc(-c2ccccc2)c(-c2ccccc2)n1	n	n	n	n	n
COc1cc(/C=N/NC(=O)c2cccnc2)ccc1OCC(=O)Nc1ccc(C)cc1	n	n	n	n	55
O=C(NCc1ccccc1)C1=C[C@@H](c2csc3ccccc23)C[C@@H](OCc2ccc(CO)cc2)O1	n	x	n	n	74
CCC(c1nnc(SCC(=O)Nc2ccc(C(C)=O)cc2)n1C1CCCCC1)N(C)C (stereo not drawn)	n	n	n	n	61.2
CC1(C)CC(=O)C2=C(C1)NC1=C(C(=O)c3ccccc31)C2c1ccccc1 (stereo not drawn)	x	n	n	n	88.6
N#Cc1ccc(-c2ccc(OCC(=O)NCC(=O)Nc3ccc(F)c(F)c3F)cc2)cc1	n	n	n	n	58
O=C(O/N=C1\CCCCC1c1ccc([N+](=O)[O-])cc1[N+](=O)[O-])c1c(F)cccc1F (stereo not drawn)	x	n	n	n	62
Cc1ccc(C)c(S(=O)(=O)Nc2ccccc2C(=O)Nc2cc(C)on2)c1	n	x	n	n	n
CCC1CCC2(CC1)NC(=O)N(CC(=O)Nc1cc(C)on1)C2=O (stereo not drawn)	n	n	n	n	62.3
Cn1c2c(c(=O)n(C)c1=O)NC1(N2)C(=O)Nc2ccccc21 (stereo not drawn)	n	x	x	x	x
CC(C)c1cccc(C(C)C)c1NC(=O)COC(=O)c1ccc2c(c1)S(=O)(=O)c1ccccc1C2=O	x	x	n	n	n
CCN(CC)S(=O)(=O)c1ccc2oc(C(=O)NCc3ccc(F)cc3)c(C)c2c1	n	n	n	n	n
CCOC(=O)N1CCN(CCC(=O)Nc2cccc(Br)c2)CC1	n	n	n	n	89
CCNC(=O)NC(=O)C(C)Oc1ccc(Br)cc1Br (stereo not drawn)	n	n	n	n	n
FC(F)(F)c1cccc(NC(=S)NC2CCCC2)c1	n	n	n	n	73.8
O=C(/C=C/c1cccc([N+](=O)[O-])c1)c1cccs1	n	n	n	n	89
CN1CCN(c2nc(-c3cc4ccccc4o3)cs2)CC1	n	n	n	n	69
Oc1ccc(CNC2CCCCC2)cc1	n	n	n	n	90.2
CCCCOc1ccc(Cc2cnc(N)nc2N)cc1	n	x	x	x	x
Oc1c(CN2CCc3ccccc3C2)cc(Cl)c2cccnc12	n	x	n	u	100.4
C=CCc1c(C)c(C#N)c2nc3ccccc3n2c1NCCN(C)C	n	n	70	n	n
SMILES	Insulin prom up	Insulin prom inh	WT yeast gro inh	Autophagy mod	Lmaj promast
CCOC(=O)c1nnc(-c2ccccc2)nc1N1CC(C)OC(C)C1 (stereo not drawn)	n	x	n	n	n
NC(=O)COC(=O)c1ccc(Cl)c(S(=O)(=O)N2CCCCCC2)c1	n	n	n	n	n
O=Cc1ccc(-c2cccc([N+](=O)[O-])c2)o1	n	x	x	x	x
C=CCc1c(C)[nH]c(=O)[nH]c1=O	n	78	n	n	n
CC(C(=O)Oc1ccc2c(c1)OCO2)N1C(=O)c2ccccc2C1=O (stereo not drawn)	n	n	n	n	n
O=c1c(-c2nc3ccccc3o2)c2oc3ccccc3n2c2ccccc12	n	n	n	n	n
Cc1ccc(S(=O)(=O)N2CCCCC2)c(C)c1NS(C)(=O)=O	n	x	n	n	n
Cc1ccc(OCCN2CCN(CC(O)Cn3c4ccccc4c4ccccc43)CC2)cc1 (stereo not drawn)	n	x	n	n	77.1
Cc1cc(C)cc(NC(=S)N2CCC(NC(=O)c3ccccc3C)CC2)c1	x	n	n	n	n
O=C(COc1cccc2cccnc12)Nc1ccccc1N1CCOCC1	x	n	n	n	n
Cc1occc1-c1nnc(SCC(=O)Nc2ccccc2)n1C	n	x	n	n	n
Cn1cc(C(=O)c2ccc(Cl)cc2Cl)cc1C(=O)N/N=C(\N)COc1ccc(Cl)cc1	n	x	x	x	x
CC(=O)C1=C(O)C(=O)N(CCNCCO)C1c1ccccc1 (stereo not drawn)	n	n	n	n	n
CNC(=O)c1cc(C(=O)c2ccccc2C(F)(F)F)c[nH]1	n	x	n	n	n
COc1ccc(-c2cc(C(=O)Nc3nc4ccccc4s3)c3ccccc3n2)cc1OC	n	n	n	n	98
Cc1nnc2sc(SCC(=O)Nc3nccs3)nn2c1=O	n	n	n	n	92
CCOc1ccccc1N(C(=O)c1ccccc1Cl)C1=NC(C)(C)CS1	n	x	n	n	n
Cn1ccnc1Sc1nnnn1-c1ccccc1	n	n	n	n	n
CCn1ccnc1CN1CCc2c([nH]c3ccccc23)C1C1CCCCC1 (stereo not drawn)	n	n	65	n	n
O=C(COC(=O)CNC(=O)c1ccccc1)Nc1nc(-c2ccccc2)cs1	n	x	n	n	n
COc1cc(/C=N/NC(=O)c2cccnc2)ccc1OS(=O)(=O)c1cc(C)ccc1C	n	n	n	n	97
CN1/C(=C/C2CC(=O)N(c3cccc4ccccc34)C2=O)C(C)(C)c2ccccc21 (stereo not drawn)	x	n	n	n	n
CCOC(=O)Nc1ccc2c(c1)N(C(=O)CCN1CCN(CCO)CC1)c1ccccc1S2	x	89.2	x	n	n
Cc1ccc(/C=N\Nc2nc3ccc(Cl)cc3[nH]2)o1	n	n	n	n	99
Cc1cc(Cl)cc(Cl)c1OCCCCN(C)C	n	n	n	n	86
SMILES	Insulin prom up	Insulin prom inh	WT yeast gro inh	Autophagy mod	Lmaj promast
O=C(O)c1ccc(N/N=C2/CCCc3ccccc32)cc1	n	x	x	x	x
CCOC(=O)C1(CCc2ccccc2)CCN(C(=O)c2cc(C)nc(C)n2)CC1	n	x	n	n	n
CCOC(=O)C=C(C(=O)OCC)C(=O)OCC	n	x	n	n	100
CCN(CC)CCOc1c(C)cccc1Cl	n	n	n	n	n
CC(C)Cn1c2c(c(O)c(C(=O)Nn3c(Cc4ccccc4)nc4ccccc4c3=O)c1=O)CCCC2	n	n	n	n	74
CC(c1ccco1)N(C(=O)c1ccccc1NS(=O)(=O)c1ccc(Cl)c([N+](=O)[O-])c1)c1ccccn1 (stereo not drawn)	n	n	n	n	81
COc1cc(/C=C/C(=O)Nc2ccc(N3CCCCC3)c(S(=O)(=O)Nc3ccccc3Cl)c2)cc(OC)c1OC	x	n	n	n	53
Cc1ccnc(NS(=O)(=O)c2ccc(NC(=O)c3ccc([N+](=O)[O-])s3)cc2)n1	n	n	n	n	n
O=C(Nc1ccc(Br)c(C(F)(F)F)c1)c1ccccc1	n	n	66	n	61
CCN(CC)S(=O)(=O)c1cccc(C(=O)N/N=C/c2ccc([N+](=O)[O-])o2)c1	n	x	n	n	99.8
O=C(N/N=C/C1=C(N2CCOCC2)C(=C\c2ccccc2)/CC1)Nc1ccccc1	n	n	n	n	n
Cn1c(CN2CCCC2)nc2cc(NC(=O)c3cccs3)ccc21	n	n	n	n	n
O=C(NC(=S)Nc1ccc(CN2CCOCC2)cc1)c1ccc([N+](=O)[O-])cc1Cl	n	x	n	n	99.8
